From PubChem
mIDH1 inhibitor – qHTS for Inhibitors of mutant isocitrate dehydrogenase 1 (IDH1): qHTS. IDH1-R132H enzyme, NADPH consumption, diaphorase/resazurin fluorescence. Isocitrate dehydrogenase [NADP] cytoplasmic (Homo sapiens), O75874. Potency, µM (titrated, usually from 76.6 µM), for inactives: at the top dose activity change, negative = inhibition, hits mostly inhibitors. 0.093% of 390,000 active; further: potency means the concentration at half of the fitted maximal effect; on the % scale 0 is the no-effect control and ±100 the full control effect; nearly all actives have a fitted effect of over 65% in size
Target sequence (O75874 whole entry R132H, stated change not applied): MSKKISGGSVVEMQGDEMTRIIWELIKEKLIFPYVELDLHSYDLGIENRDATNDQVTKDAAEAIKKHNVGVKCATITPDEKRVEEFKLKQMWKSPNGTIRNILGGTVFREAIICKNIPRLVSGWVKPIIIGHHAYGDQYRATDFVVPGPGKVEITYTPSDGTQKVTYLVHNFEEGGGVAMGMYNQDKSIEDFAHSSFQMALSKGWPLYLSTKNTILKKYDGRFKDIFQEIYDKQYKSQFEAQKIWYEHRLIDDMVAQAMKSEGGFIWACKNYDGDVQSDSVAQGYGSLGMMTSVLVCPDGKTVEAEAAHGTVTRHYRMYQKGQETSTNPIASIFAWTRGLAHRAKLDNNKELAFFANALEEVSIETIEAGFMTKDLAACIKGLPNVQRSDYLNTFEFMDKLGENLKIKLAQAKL
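IDH1-R132H (0.5 ug/mL dispensed) in pH 7.5 Tris buffer was preincubated 30 min with compound, then given a substrate mix of 0.016 mM NADPH and 2 mM alpha-KG for 80 min at room temperature; remaining NADPH was read by diaphorase/resazurin fluorescence.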
Pin1 inhibitor – qHTS Assay to Find Inhibitors of Pin1; 0.009% of 390,000 active; Peptidyl-prolyl cis-trans isomerase NIMA-interacting 1 (Homo sapiens), Q13526; Potency, µM (titrated, usually from 115 µM), for inactives: top-dose activity, negative = inhibition, usual class: inhibitors; Pin1 FP peptide displacement, HiFluor488, 10 min; active means well fitted inhibition curve with a large enough effect in the polarisation, with a control signal flat, not every such curve was filed as active; inconclusive means small, poorly fitted or top-dose-only effect, or effect the other way, or a change in a side signal; inactive means no such curve, though single readings can be large or run the other way; the % refers to the polarisation; further: potency means the concentration at half of the fitted maximal effect; on the % scale 0 is the no-effect control and ±100 the full control effect
Target sequence (Q13526 whole entry, looked up): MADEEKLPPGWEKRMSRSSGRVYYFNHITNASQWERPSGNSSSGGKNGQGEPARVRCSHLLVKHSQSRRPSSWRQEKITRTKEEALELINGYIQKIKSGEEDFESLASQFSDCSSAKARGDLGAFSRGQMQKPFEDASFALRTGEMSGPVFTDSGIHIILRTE
GLS inh – qHTS for Inhibitors of Glutaminase (GLS) | Glutaminase kidney isoform, mitochondrial (Homo sapiens), O94925 | GLS enzymatic activity, qHTS titration | Potency, µM (titrated, usually from 45.5 µM), for inactives: top-dose activity change, negative = inhibition, most hits filed as inhibitors | 0.21% of 410,000 active | AID 624170, 2012; further: potency means the concentration at half of the fitted maximal effect; on the % scale 0 is the no-effect control and ±100 the full control effect
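hKGA in 45 mM KH2PO4 pH 8.2, 0.02% Tween-20 with pin-transferred compounds; 1 mM L-glutamine (stock) plus glutamate oxidase/HRP/Amplex Red coupling added. Fluorescence read initially and after 30 min at RT.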
Tb PGK inh – qHTS Assay to Find Inhibitors of Phosphoglycerate Kinase. Phosphoglycerate kinase, glycosomal (Trypanosoma brucei brucei), P07378. PGK/GAPDH coupled, Kinase-Glo luminescence, 60 min. Potency, µM (series often up to 57.5 µM), inactives show at the top dose activity change, negative = inhibition, hits mostly inhibitors. 0.043% of 380,000 active; further: potency means the concentration at half of the fitted maximal effect; on the % scale 0 is the no-effect control and ±100 the full control effect; nearly all actives have a fitted effect of over 60% in size
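Recombinant glycosomal PGK reaction used 1,3-bisphosphoglycerate generated in-well by GAPDH (100nM final) in 100mM TEA pH 7.6, 5mM MgCl2, 0.01% Tween-20. After 60 minutes at room temperature, ATP was read by Kinase-Glo Plus luminescence end-point.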
Resorufin autofl – qHTS for Inhibitors of mutant isocitrate dehydrogenase 1 (IDH1): Cherrypicks Autofluorescence Interference; shares compounds with mIDH1 inhibitor; Resorufin detection reagent fluorescence interference, cell-free; inhibition of signal, % at 51.2 µM; 750 tested, under 10 active;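 further: 0% = wells with normal resorufin and full inhibition = wells lacking resorufin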
IDH1 WT – qHTS for Inhibitors of mutant isocitrate dehydrogenase 1 (IDH1): Cherrypicks in WT IDH1 | shares compounds with mIDH1 inhibitor | WT IDH1 enzyme, NADPH diaphorase/resazurin fluorescence | Potency, µM (top dose mostly 115 µM), for the others: at the top dose activity change, negative = inhibition, usual class: inhibitors | 9% of 750 active | AID 623995, 2012;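 further: potency means the concentration at half of the fitted maximal effect; 0% = full WT IDH1 enzyme control and full inhibition = no enzyme wells; nearly all actives have a fitted effect of over 55% in size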
Target sequence (O75874 whole entry, looked up): as the sequence (O75874 whole entry R132H, stated change not applied) above, with H132R counted along it
IDH1 R132H conf – qHTS for Inhibitors of mutant isocitrate dehydrogenase 1 (IDH1): Confirmation of Cherrypicks. shares compounds with mIDH1 inhibitor. IDH1 R132H enzyme, NADPH diaphorase/resazurin fluorescence. Potency, µM (top dose mostly 76.6 µM), inactives show at the highest dose activity change, negative = inhibition, usual class: inhibitors. 83% of 750 active; further: potency means the concentration at half of the fitted maximal effect; nearly all actives have a fitted effect of over 50% in size
* = called active by the depositor; i = inactive; ? = inconclusive; · = not tested or not shown. Sampled rows, rich in hits. Any-hit rate of the full collection: about 0.33%. Unless noted, the call rests on the fitted dose curve; in most records, active means well fitted curve in the direction sought with a large enough effect; inconclusive means small, poorly fitted or top-dose-only effect, or another doubt; inactive means no such curve, though single readings can be large; an effect the other way counts as inactive or inconclusive.

SMILES	mIDH1 inhibitor	Pin1 inhibitor	GLS inh	Tb PGK inh	Resorufin autofl	IDH1 WT	IDH1 R132H conf
O=c1c2ccccc2nc(-c2ccccc2O)n1Cc1ccccc1	·	-7.5%	·	·	·	·	·
CC(O)CNc1nc2c(c(=O)n(Cc3ccccc3)c(=O)n2C)n1C (stereo not given)	5.6%	-1.3%	21.2%	-2.3%	·	·	·
Oc1ccc(/C=C/c2ccccc2)c2cccnc12	·	-0.5%	·	·	·	·	·
COc1cc2cnc(-c3ccccc3)c(-c3ccc(C#N)cc3)c2cc1OC	31.6µM*	10.7%	3.9%	-2.3%	0.3	?	8.91µM*
CC(=O)Oc1ccc2c(=O)c(Oc3ccccc3[N+](=O)[O-])coc2c1	?	-1.6%	8.2%	2.1%	4.2	-13.1%	28.2µM*
Cc1cccc(N(C(=O)CCC(=O)Nc2cc(C)on2)C(C(=O)NC2CCCC2)c2ccc(C)o2)c1 (stereo not given)	-26.1%	3.9%	5.8%	2.0%	·	·	·
COc1ccc(CN(Cc2ccccc2)C(=O)c2ccccc2O)cc1	·	-3.7%	·	·	·	·	·
CCN(CC)S(=O)(=O)c1cc(NC(=O)CNc2cccc(S(=O)(=O)N3CCOCC3)c2)ccc1C	?	16.8%	-0.7%	-10.6%	1.4	-1.8%	28.2µM*
Cn1c2ccccc2c(=O)c2c(=O)n(C3CCCCCC3)c(C3CCCCC3)nc21	9.27µM*	-13.3%	0.0%	-6.3%	3.9	14.1µM*	2.82µM*
CC(C)C[C@H](NC(=O)c1[nH]cnc1C(=O)N[C@@H](Cc1ccccc1)C(=O)OC(C)(C)C)C(=O)OC(C)(C)C	7.1%	?	-0.6%	-7.9%	·	·	·
COc1ccc(C)cc1N(C(=O)c1snc(C(N)=O)c1N)C(C(=O)NC1CCCCC1)c1ccc(C)o1 (stereo not given)	?	-2.5%	-1.4%	-2.3%	-2.6	1.7%	14.1µM*
COCCn1c(SCC(=O)N2CCc3ccccc3C2)nc2cc(Cl)ccc2c1=O	26.1µM*	1.7%	11.8%	-0.7%	-7.0	8.2%	11.2µM*
Cc1c(P(=S)(c2ccccc2)c2ccccc2)c2ccccc2n1C(=O)Cc1ccccc1	·	7.7%	·	·	·	·	·
CC(C)C[C@H](NC(=O)c1[nH]cnc1C(=O)N[C@@H](C)c1ccccc1)C(=O)OC(C)(C)C	17.8µM*	?	-0.8%	-5.3%	6.6	-14.1%	20µM*
N#Cc1ccccc1S(=O)(=O)N1CCN(S(=O)(=O)c2ccc3c(c2)OCCO3)CC1	·	6.8%	·	·	·	·	·
CCOC(=O)c1ccc(N2C(=O)c3n[nH]c(-c4ccco4)c3C2c2cccc(F)c2)cc1 (stereo not given)	-18.9%	38.9%	3.2%	-9.2%	·	·	·
COc1ccc(Cn2c(C3CCCCC3)nc3c(c(=O)c4ccccc4n3C)c2=O)cc1	?	26.7%	-27.4%	-2.6%	·	·	·
O=[N+]([O-])c1ccc(N2CCN(c3ccccc3Cl)CC2)cn1	10.9%	-14.6%	-9.2%	-1.1%	·	·	·
COc1ccccc1Oc1coc2cc(OC(=O)N3CCOCC3)ccc2c1=O	0.0%	6.2%	-14.5%	2.6%	·	·	·
Cc1cc2c(s1)c1cnn(Cc3ccccc3Br)c(=O)c1n2C	·	-0.2%	·	·	·	·	·
O=C(NC1CCCC1)C(c1ccncc1)N(C(=O)Cc1cccs1)c1ccccc1 (stereo not given)	?	-16.4%	8.0%	i	-1.3	5.9%	?
Cc1cc(NC(=O)CCC(=O)N(c2cccc(F)c2)C(C(=O)NC2CCCC2)c2ccccc2)no1 (stereo not given)	46.5µM*	-1.1%	11.3%	-9.3%	-0.4	-10.0%	15.8µM*
CC(=O)Nc1ccc(C2=NNC(=NCC3CCCO3)SC2)cc1 (stereo not given)	?	39.1%	3.9%	i	-5.3	364.1%	44.7µM*
COc1cc2cnc(-c3ccsc3)c(-c3ccc(F)cc3)c2cc1OC	?	14.2%	-10.3%	i	1.1	8.3%	25.1µM*
Cc1cccc(N(C(=O)c2snc(C(N)=O)c2N)C(C(=O)NC2CCCC2)c2ccco2)c1 (stereo not given)	?	-1.4%	-6.9%	-12.4%	-10.6	-1.0%	35.5µM*
SMILES	mIDH1 inhibitor	Pin1 inhibitor	GLS inh	Tb PGK inh	Resorufin autofl	IDH1 WT	IDH1 R132H conf
CCc1cccc(NC(=O)CN2C(=O)CCc3cc(S(=O)(=O)N4CCOCC4)ccc32)c1	12.6%	-0.2%	3.8%	-8.2%	·	·	·
Cc1ccc(NC(=O)c2ccc3c(c2)CCC(=O)N3)cc1C	·	-0.3%	·	·	·	·	·
COc1ccccc1N(C(=O)c1snc(C(N)=O)c1N)C(C(=O)NC1CCCC1)c1ccco1 (stereo not given)	-17.4%	-2.9%	7.0%	-7.8%	·	·	·
Cc1ccc(C(C(=O)NC2CCCC2)N(C(=O)Cc2cccs2)c2ccc3c(c2)OCCO3)cc1 (stereo not given)	?	-5.4%	-2.1%	-14.5%	·	·	·
c1ccc(CNCc2nnc(-c3cc4ccccc4[nH]3)o2)cc1	·	-5.3%	·	·	·	·	·
CCC1C(C#N)=C(SCC(N)=O)NC2=C1C(=O)CC(C)(C)C2 (stereo not given)	1.8%	-8.0%	-29.0%	-6.2%	·	·	·
